In PubChem BioAssay (NCI):
The panel holds about 83,000 compounds, 20% with a hit somewhere; the sample as a whole holds those more often.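 Assay: single dose, 48 h. Readout: percent growth (0 = no net growth; negative = cell death). Active: <10.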 Activity calls are given as the source filed them.

The compounds below were run on SF-268 CNS (assay: NCI-60 one-dose screen, 48 h (100 = growth as untreated, 0 = no growth, -100 = all killed)). Details: 10 µM.
With O=C1CC(c2cccc(-c3cccnc3)c2)=Nc2ccc(Br)cc2N1 the growth was 44.1% (inactive).
In the case of CCCOCC(O)CNCCN (configuration not stated), the growth is reported as 113% (inactive).
In the case of COc1ccc(C2C=C(c3ccc(Cl)c(Cl)c3)N=C3SC(C)=CN32)cc1 (configuration not stated), the growth is reported as 97.2% (inactive).
COC(=O)c1cnc2c(c1)Oc1ccccc1-c1ccnn1-2 was tested, and the growth was 98.7% (inactive).
With CCCCC(CC#N)(CCC)CCC the growth was 101% (inactive).
In the case of COc1cc(OC)cc(N2CCN(C(=O)Nc3nc4cc(F)ccc4nc3OC)CC2)c1, the growth is reported as 29.2% (inactive).
With CCOC(=O)Nc1ccc2c(c1)C(=O)N(CC)c1ccccc1O2 the growth was 42.1% (inactive).
C=C[C@]1(C)C=C2C(=O)[C@@]3(O)OC(=O)[C@@]4(CCCC(C)(C)[C@H]34)[C@@]2(O)CC1 was tested, and the growth was -66.7% (active).
Cc1ccc2c3c(cccc13)-c1ccccc1C2=O was tested, and the growth was 95.7% (inactive).
In the case of CCN(CC)CCn1c(=N)n(CC(O)c2ccc(Cl)c(Cl)c2)c2ccccc21 (configuration not stated), the growth is reported as 87.2% (inactive).
In the case of COc1cc(Nc2ccnc(N3CCN(c4ccnc5cc(Cl)ccc45)CC3)n2)cc(OC)c1, the growth is reported as 27.7% (inactive).
With O=C1CC[C@@H](C(=O)N[C@H]2CSSC[C@@H](C(=O)NCCc3ccccc3)NC(=O)[C@H](Cc3ccccc3)NC(=O)[C@@H]3CCCN3C(=O)[C@@H]3CCCN3C2=O)N1 the growth was 106% (inactive).
For COc1cc(C(c2c[nH]c3ccccc23)N2CCCC2)ccc1OCc1ccccc1 (configuration not stated), the growth was 74.6% (inactive).
Cc1ccc(/C=C2\CN(Cc3cn(CCNc4ccnc5cc(Cl)ccc45)nn3)C/C(=C\c3ccc(C)cc3)C2=O)cc1 was tested, and the growth was -70.7% (active).
For CCNC1(NC#N)CCCCC1, the growth was 112% (inactive).
CC(=O)Nc1ccc(Sc2ccc(NC(C)=O)cc2)cc1 was tested, and the growth was 102% (inactive).
O=C(Nc1ccc(CN2CCOCC2)cc1)c1ccc(-c2cc(Cl)ccc2Cl)o1 was tested, and the growth was 57.8% (inactive).
COc1cccc(C(=O)NNc2nc(N3CCN(C4CCCCC4)CC3)nc(N3CCN(C(c4ccccc4)c4ccccc4)CC3)n2)c1 was tested, and the growth was 51.1% (inactive).
For Oc1cc(O)c(Br)cc1Br, the growth was 100% (inactive).
With CS(=O)(=O)Nc1ccc(Nc2c3ccccc3nc3cc(Cl)ccc23)cc1 the growth was 37.6% (inactive).
With c1ccc(C2CCCCC2)c(OCCCCCN2CCNCC2)c1 the growth was 70.7% (inactive).
With Cc1nnc2c3nnc(-c4ccc(Cl)cc4)n3c3ccccc3n12 the growth was 100% (inactive).
In the case of Cc1ccc(C)c2c1sc1nc3n[nH]c(N)c3c(=N)n12, the growth is reported as 109% (inactive).
For CCCc1ccnc(NS(=O)(=O)c2ccc(N)cc2)n1, the growth was 95.6% (inactive).
CCc1ccc(Nc2cc(C)nc3nc(C)nn23)cc1 was tested, and the growth was 37.8% (inactive).
For CN(C)c1ccc2c(c1)OC(N)=C(C#N)C2c1ccc2c(c1)CCO2 (configuration not stated), the growth was 47.7% (inactive).
With CC(C)C[C@H](NC(=O)CCn1ccc2ccccc2c1=O)B(O)O the growth was 69.9% (inactive).
With COc1ccc(/C=C2\CCC3C(CCCC34OCCO4)C2=O)cc1 (configuration not stated) the growth was 97.2% (inactive).
For COc1cc(-c2nc3ccc(C)cc3[nH]2)ccc1OCc1nnc(-c2ccc(CC(C)C)cc2)o1, the growth was 105% (inactive).
COc1ccc(CSc2nc3cc(OC)c(OC)cc3c(=O)n2-c2ccc(OC)cc2OC)cc1 was tested, and the growth was 86.4% (inactive).
With C[N+]1=C(/C=C/c2ccc(I)cc2)C(C)(C)c2ccccc21 the growth was 89.9% (inactive).
c1ccc(OCCC[P+](c2ccccc2)(c2ccccc2)c2ccccc2)cc1 was tested, and the growth was 18% (inactive).
In the case of CCN1CCN(c2nc(NNC(=O)c3cccc(OC)c3)nc(N3CCN(C(c4ccccc4)c4ccccc4)CC3)n2)CC1, the growth is reported as 80.9% (inactive).
With CNC(=O)c1cc(Oc2ccc(NC(=O)Nc3ccc(Cl)c(C(C)(C)C)c3)c(F)c2)ccn1 the growth was 59.1% (inactive).
CCc1cc2n(n1)-c1ncc(C(=O)OC)cc1Oc1ccccc1-2 was tested, and the growth was 103% (inactive).
In the case of O=C(O)c1ccc(CNc2ccc(C(=O)CCl)cc2)cc1, the growth is reported as 109% (inactive).
For CCN(CCCNC(=O)Cc1cc(=O)oc2cc(N(C)C)ccc12)CCNc1ccnc2cc(Cl)ccc12, the growth was 92.1% (inactive).
